Consider seven molecules from PubChem BioAssay (Tox21).

Each structure is given as a SMILES string. Results filed as inconclusive are left out. Active and inactive are the calls of the source. Unless noted, the call rests on the fitted dose curve.

A short description of assay [1]: qHTS assay to identify small molecule agonists of the peroxisome proliferator-activated receptor delta (PPARd) signaling pathway - cell viability counter screen (AID 743211; active means well fitted curve in the direction sought with a large enough effect in the repeat runs; an effect the other way counts as inactive or inconclusive; further: nearly all actives have a fitted effect of over 55% in size). In short, it runs like this:
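In the same wells used for beta-lactamase reporter measurement, cytotoxicity is scored by CellTiter-Glo. HEK293H PPARd-bla cells receive compound for 17 h at 37C following a 5 h settling period.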

Assay [2] concerns the target Peroxisome proliferator-activated receptor delta (Homo sapiens) (UniProt Q03181). The experiment in a line: qHTS assay to identify small molecule agonists of the peroxisome proliferator-activated receptor delta (PPARd) signaling pathway (AID 743212). The method, boiled down: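 Read-out: beta-lactamase FRET fluorescence after 2 h room-temperature incubation with LiveBLAzer B/G substrate. Cells were HEK293H carrying a UAS-bla reporter for PPARd, treated at 37 C with DMSO-dissolved compounds.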
On the technique in general: Quantitative high-throughput screening tests each substance at several concentrations.

The nature of assay [3]: qHTS assay to identify small molecule antagonists of the peroxisome proliferator-activated receptor delta (PPARd) signaling pathway - cell viability counter screen (AID 743213; active means well fitted curve in the direction sought with a large enough effect in the repeat runs; an effect the other way counts as inactive or inconclusive; further: nearly all actives have a fitted effect of over 50% in size). In short, it runs like this: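 PPARd-bla HEK293H cells were treated with compounds plus agonist L165041 (300 nM final) for 17 h at 37 C. Viability was then read in the same wells by CellTiter-Glo luminescence after 30 min at room temperature.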

Assay [4] in a line: qHTS assay to identify small molecule antagonists of the farnesoid-X-receptor (FXR) signaling pathway - cell viability counter screen (AID 743221; active means well fitted cell-killing curve with a large enough effect in the repeat runs, not every such curve was filed as active; further: nearly all actives have a fitted effect of over 50% in size). The method, boiled down: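 Here viability was scored by luminescence after CellTiter-Glo addition to wells already read for beta-lactamase. Prior treatment: compound plus CDCA (50 uM final), 16 h, 37 C, HEK 293T FXR-bla cells.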
The target of assay [5] is Vitamin D3 receptor (Homo sapiens) (UniProt P11473). In words: qHTS assay to identify small molecule agonists of the vitamin D receptor (VDR) signaling pathway (AID 743222). The method, boiled down: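 Cells carrying a VDR-driven beta-lactamase reporter are seeded at 2,000 per well and rested 4 h. Compounds in DMSO are added for 16 h at 37C, and FRET substrate fluorescence is measured after 2 h at room temperature.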

Assay [6] has the same target. In words: qHTS assay to identify small molecule antagonists of the vitamin D receptor (VDR) signaling pathway (AID 743223; active means well fitted inhibition curve with a large enough effect in the signal ratio in the repeat runs, not every such curve was filed as active; the % refers to the signal ratio). In short, it runs like this: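 Inhibition of agonist-driven VDR signalling is scored in VDR-bla cells: 3 nM final 1alpha,25-dihydroxyvitamin D3 plus compound, 16 h at 37C, then beta-lactamase detection by FRET substrate fluorescence after 2 h.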

A short description of assay [7]: qHTS assay to identify small molecule agonists of the vitamin D receptor (VDR) signaling pathway - cell viability counter screen (AID 743224; active means well fitted curve in the direction sought with a large enough effect in the repeat runs; an effect the other way counts as inactive or inconclusive; further: series mostly up to about 63 µM; nearly all actives have a fitted effect of over 50% in size). The method, boiled down: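 Cells: VDR-bla, 2,000/well, settled 4 h. Treatment: compounds in DMSO, 16 h, 37C/5% CO2. Readout: CellTiter-Glo luminescence after 30 min RT.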
Assay [8] in a line: qHTS assay to identify small molecule antagonists of the vitamin D receptor (VDR) signaling pathway - cell viability counter screen (AID 743225; active means well fitted curve in the direction sought with a large enough effect in the repeat runs; an effect the other way counts as inactive or inconclusive; further: nearly all actives have a fitted effect of over 50% in size). The method, boiled down:
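Compounds were pinned onto VDR-bla HEK 293T cells together with 1-alpha,25-dihydroxyvitamin D3 at 3 nM final. After 16 h at 37C and 5% CO2 plus the reporter readout, cell viability was measured by CellTiter-Glo luminescence (30 min, room temperature).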

Assay [9] is described as follows: qHTS assay to identify small molecule agonists of the NFkB signaling pathway - cell viability counter screen (AID 1159515). Further: series mostly up to about 61 µM; nearly all actives have a fitted effect of over 55% in size. The method, boiled down:
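Cells are seeded (2,000 NFkB-bla ME-180 per well), rested overnight, and dosed with DMSO-dissolved compounds for 5 hr at 37 C. Viability is then read by CellTiter-Glo luminescence after 30 min at room temperature.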

A short description of assay [10]: qHTS assay to identify small molecule agonists of the endoplasmic reticulum stress response signaling pathway (AID 1159516; active means well fitted activation curve with a large enough effect in the signal ratio in the repeat runs, not every such curve was filed as active; the % refers to the signal ratio). The method, boiled down:
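Cells are seeded at 1,500 per well and incubated overnight. Compounds in DMSO are added for 5 hr at 37 C, then beta-lactamase FRET substrate for 2 hr at room temperature, and fluorescence at 460 and 530 nm is measured.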

Assay [11] in a line: qHTS assay to identify small molecule agonists of the endoplasmic reticulum stress response signaling pathway - cell viability counter screen (AID 1159517). The method, boiled down: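 Steps: seed 1,500 ESRE-bla HeLa cells per well; incubate overnight at 37 C, 5% CO2; add compounds in DMSO for 5 hr; run FRET substrate 2 hr RT; add CellTiter-Glo, wait 30 min, read luminescence.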

Assay [12] can be described thus: qHTS assay to identify small molecule antagonists of the retinoid-related orphan receptor gamma (ROR-gamma) signaling pathway - cell viability counter screen (AID 1159520; active means well fitted curve in the direction sought with a large enough effect in the repeat runs; an effect the other way counts as inactive or inconclusive; further: nearly all actives have a fitted effect of over 50% in size). In short, it runs like this:
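Tet-on ROR gamma CHO cells were given compounds for 2 hr, then doxycycline hyclate at 1 uM final, and incubated 16 hr at 37 C. Viability was measured as ATP content by CellTiter-Glo luminescence.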

Assay [13] addresses Nuclear receptor ROR-gamma (Homo sapiens) (UniProt P51449). The experiment in a line: qHTS assay to identify small molecule antagonists of the retinoid-related orphan receptor gamma (ROR-gamma) signaling pathway (AID 1159521; active means well fitted curve in the direction sought with a large enough effect in the repeat runs; an effect the other way counts as inactive or inconclusive). The method, boiled down:
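Test compounds were applied to Tet-on RORγ CHO cells 2 h ahead of doxycycline hyclate (1 uM final). Luciferase reporter activity was quantified by luminescence after 16 h at 37 C and 5% CO2.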

Assay [14] in a line: qHTS assay to identify small molecule agonists of the AP-1 signaling pathway - cell viability counter screen (AID 1159525). Further: nearly all actives have a fitted effect of over 55% in size. In short, it runs like this:
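Same-well cytotoxicity counter screen of the Tox21 10K library in ME-180 cells. The readout is ATP-dependent luminescence after 5 h compound treatment. Data are normalised to DMSO and tetra n-octyl ammonium bromide controls.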

The nature of assay [15]: qHTS assay to identify small molecule agonists of the AP-1 signaling pathway (AID 1159526).
Assay [16] has as its target Retinoic acid receptor RXR-alpha (Homo sapiens) (UniProt P19793). The experiment in a line: qHTS assay to identify small molecule agonists of the RXR signaling pathway (AID 1159527). Further: nearly all actives have a fitted effect of over 35% in size. Further: potency means the concentration at half of the fitted maximal effect. The method, boiled down: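 Using 9-cis retinoic acid as the reference agonist, chemicals were tested in HEK 293T cells […] for 16 hr; substrate loading lasted 2 hr at room temperature.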

Assay [17] concerns the target Bile acid receptor (Homo sapiens) (UniProt Q96RI1). In words: qHTS assay to identify small molecule antagonists of the farnesoid-X-receptor (FXR) signaling pathway (AID 743217; active means well fitted inhibition curve with a large enough effect in the signal ratio in the repeat runs, not every such curve was filed as active; the % refers to the signal ratio). In short, it runs like this:
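Cells carrying a UAS-driven beta-lactamase reporter (GeneBLAzer FXR-UAS-bla HEK 293T) were plated and rested 5 h at 37 °C. Compounds in DMSO were added alongside chenodeoxycholic acid agonist at 50 uM final and left 16 h at 37 °C before FRET substrate readout.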

The target is the same in assay [18]. In words: qHTS assay to identify small molecule agonists of the farnesoid-X-receptor (FXR) signaling pathway (AID 743220; active means well fitted activation curve with a large enough effect in the signal ratio in the repeat runs, not every such curve was filed as active; the % refers to the signal ratio). The method, boiled down:
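FXR-UAS-bla HEK 293T cells carrying a UAS-driven beta-lactamase reporter were plated for 5 h at 37C/5% CO2, then exposed to DMSO-dissolved Tox21 10K compounds for 16 h at 37C. A LiveBLAzer B/G FRET substrate was loaded for 2 h at room temperature before fluorescence reading.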

The nature of assay [19]: qHTS assay to identify small molecule agonists of the farnesoid-X-receptor (FXR) signaling pathway - cell viability counter screen (AID 743218; active means well fitted curve in the direction sought with a large enough effect in the repeat runs; an effect the other way counts as inactive or inconclusive; further: nearly all actives have a fitted effect of over 45% in size). The method, boiled down:
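Cells were seeded, left 5 h at 37 C and 5% CO2, then dosed with compound in DMSO for 16 h. After the beta-lactamase FRET read, CellTiter-Glo was added and luminescence measured 30 min later.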

The target of assay [20] is Peroxisome proliferator-activated receptor delta (Homo sapiens) (UniProt Q03181). In words: qHTS assay to identify small molecule antagonists of the peroxisome proliferator-activated receptor delta (PPARd) signaling pathway (AID 743215; active means well fitted inhibition curve with a large enough effect in the signal ratio in the repeat runs, not every such curve was filed as active; the % refers to the signal ratio;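 further: cells stimulated with agonist L165041 at 300 nM final during compound exposure; series mostly up to about 62 µM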). The method, boiled down:
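Cells: HEK293H with a UAS-driven beta-lactamase reporter responsive to PPARd. Compounds were co-added with L165041 (300 nM, final) and incubated 17 h at 37 C before a 2 h room-temperature FRET substrate step and fluorescence reading.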

Vitamin D3 receptor (Homo sapiens), sequence (P11473 whole entry, looked up): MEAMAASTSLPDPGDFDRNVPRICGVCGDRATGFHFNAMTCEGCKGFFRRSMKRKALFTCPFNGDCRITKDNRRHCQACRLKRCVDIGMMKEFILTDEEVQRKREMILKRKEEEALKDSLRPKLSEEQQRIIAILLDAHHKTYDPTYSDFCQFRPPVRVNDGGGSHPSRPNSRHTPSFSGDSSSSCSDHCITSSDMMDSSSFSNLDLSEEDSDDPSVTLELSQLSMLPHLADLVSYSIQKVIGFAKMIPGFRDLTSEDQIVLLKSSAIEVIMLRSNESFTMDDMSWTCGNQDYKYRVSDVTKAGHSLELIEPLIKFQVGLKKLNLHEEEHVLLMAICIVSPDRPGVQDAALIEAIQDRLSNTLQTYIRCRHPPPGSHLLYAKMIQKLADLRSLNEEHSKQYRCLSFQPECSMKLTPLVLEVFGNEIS
Peroxisome proliferator-activated receptor delta (Homo sapiens), sequence (Q03181 whole entry, looked up): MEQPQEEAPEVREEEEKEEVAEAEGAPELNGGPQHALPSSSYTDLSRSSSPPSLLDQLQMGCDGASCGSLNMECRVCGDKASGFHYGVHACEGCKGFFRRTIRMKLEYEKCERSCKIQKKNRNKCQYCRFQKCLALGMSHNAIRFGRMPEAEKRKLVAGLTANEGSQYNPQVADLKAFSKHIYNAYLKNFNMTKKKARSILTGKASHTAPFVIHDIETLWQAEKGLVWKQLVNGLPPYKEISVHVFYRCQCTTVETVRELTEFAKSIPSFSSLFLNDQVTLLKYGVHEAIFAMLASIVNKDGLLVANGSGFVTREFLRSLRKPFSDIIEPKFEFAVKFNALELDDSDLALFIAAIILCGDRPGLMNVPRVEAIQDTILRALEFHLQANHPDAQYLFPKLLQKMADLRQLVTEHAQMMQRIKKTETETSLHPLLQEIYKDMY
Retinoic acid receptor RXR-alpha (Homo sapiens), sequence (P19793 whole entry, looked up): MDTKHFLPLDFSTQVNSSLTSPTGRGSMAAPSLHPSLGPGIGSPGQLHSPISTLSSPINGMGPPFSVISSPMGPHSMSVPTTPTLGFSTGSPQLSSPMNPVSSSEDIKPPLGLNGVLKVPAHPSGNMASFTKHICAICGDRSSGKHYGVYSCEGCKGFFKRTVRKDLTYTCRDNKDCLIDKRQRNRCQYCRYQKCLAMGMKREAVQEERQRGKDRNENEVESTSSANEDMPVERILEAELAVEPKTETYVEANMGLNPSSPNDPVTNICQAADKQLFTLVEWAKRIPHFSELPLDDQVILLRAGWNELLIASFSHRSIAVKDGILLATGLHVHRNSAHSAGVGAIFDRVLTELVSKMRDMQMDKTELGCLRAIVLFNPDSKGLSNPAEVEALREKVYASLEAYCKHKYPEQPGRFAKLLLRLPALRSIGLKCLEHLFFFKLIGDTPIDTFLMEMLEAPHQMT
Bile acid receptor (Homo sapiens), sequence (Q96RI1 whole entry, looked up): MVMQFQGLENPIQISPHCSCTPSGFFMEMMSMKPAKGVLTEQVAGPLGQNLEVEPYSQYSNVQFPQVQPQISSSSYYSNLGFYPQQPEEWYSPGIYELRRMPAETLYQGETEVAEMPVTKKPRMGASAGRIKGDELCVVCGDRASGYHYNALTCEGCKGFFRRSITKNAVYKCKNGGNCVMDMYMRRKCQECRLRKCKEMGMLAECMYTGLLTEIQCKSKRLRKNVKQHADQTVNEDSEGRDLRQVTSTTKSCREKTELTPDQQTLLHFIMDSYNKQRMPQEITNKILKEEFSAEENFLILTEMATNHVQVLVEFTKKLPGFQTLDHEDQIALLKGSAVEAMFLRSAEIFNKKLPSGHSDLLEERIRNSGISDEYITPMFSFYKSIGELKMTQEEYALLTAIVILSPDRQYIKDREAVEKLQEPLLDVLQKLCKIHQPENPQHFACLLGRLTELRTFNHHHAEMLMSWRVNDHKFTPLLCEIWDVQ

Turning to `CCOP(=O)(OCC)OCC`, the Potency result in assay [1], in assay [2], in assay [3], in assay [4], in assay [6] and in assay [7] was “inactive” each time. Moreover, the Potency result in assay [8], in assay [9], in assay [10], in [11], in [12] and in assay [13] was “inactive” each time. For the same molecule, the Potency entry in assay [14] was “inactive”. Also, the outcome in assay [5] and in assay [15] was inactive. The Potency in assay [16] is 5.49 µM (active).
As for `CC(C)(O)C#N`, the Potency entry in assay [1], in [3], in assay [17], in assay [18], in [4] and in assay [6] was “inactive” throughout. Further, the Potency entry in assay [7], in [8], in assay [9], in [10], in [11] and in [12] was “inactive” throughout. Besides, the Potency result in assay [13], in assay [14] and in assay [16] was “inactive” each time. The call in [5] and in assay [15] was inactive.
As to `CSc1nc(NC(C)C)nc(NC(C)C)n1`, the Potency result in [1], in assay [3], in [19], in assay [4], in [6] and in [7] was “inactive” in each case. In addition, the Potency result in [8], in assay [9], in [10], in assay [11], in assay [12] and in assay [13] was “inactive” in each case. Also, the Potency result in assay [14] and in assay [16] was “inactive” throughout. Further, the molecule was classed as inactive in assay [5] and in assay [15].
Turning to `Cn1c(-c2ccccc2)cc(-c2ccccc2)[n+]1C`, the Potency result in assay [1], in [2], in [3], in assay [20], in [4] and in [6] was “inactive” each time. The Potency result in assay [7], in [8], in assay [9], in assay [10], in assay [11] and in assay [12] was “inactive” throughout. The Potency entry in [13], in assay [14] and in assay [16] was “inactive” each time. The molecule was called inactive in assay [5] and in assay [15].
With `O=NN1CCOCC1`, the Potency result in [1], in [2], in assay [3], in [20], in [4] and in assay [6] was “inactive” each time. In addition, the Potency result in assay [7], in [8], in assay [9], in [10], in [11] and in assay [12] was “inactive” throughout. Also, the Potency result in [13], in assay [14] and in [16] was “inactive” throughout. Besides, the call in [5] and in assay [15] was inactive.
Consider `C[C@]12CC[C@H]3[C@@H](CCC4=CC(=O)CC[C@@H]43)[C@@H]1CC[C@@H]2O`, for which the Potency entry in assay [1], in assay [2], in assay [3], in assay [20], in [17] and in assay [18] was “inactive” each time. The Potency entry in [4], in assay [6], in assay [7], in [8], in assay [9] and in [10] was “inactive” in each case. The Potency result in assay [11], in assay [12], in [13], in assay [14] and in assay [16] was “inactive” each time. For the same molecule, the result in assay [5] and in assay [15] was inactive.
Regarding `C=C(C)C#N`, the Potency entry in [1], in assay [2], in [3], in assay [20], in assay [17] and in assay [19] was “inactive” in each case. Further, the Potency result in assay [18], in assay [4], in [6], in assay [7], in assay [8] and in assay [9] was “inactive” throughout. For the same molecule, the Potency result in assay [10], in [11], in assay [12], in assay [13], in assay [14] and in [16] was “inactive” in each case. Moreover, the outcome in [5] and in assay [15] was inactive.
